Measurements as given in PubChem BioAssay (NCI).
This is part of a sample that, as a whole, favours compounds with a hit. Of some 83,000 tested, about 20% had one in any assay.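 Values shown are percent growth following 48 h exposure of cells in 96-well plates to a single concentration of compound; below 10 was considered active.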 Unmarked numbers belong to inactive results. Calls of active or inactive are those of the source.

Legend:
Test in all cases: NCI-60 one-dose screen, 48 h (100 = growth as untreated, 0 = no growth, -100 = all killed)
Conditions in all cases: 10 µM unless noted
DU-145 prostate = tested on: DU-145 prostate
K-562 leukemia = tested on: K-562 leukemia
MALME-3M melanoma = tested on: MALME-3M melanoma
MDA-MB-231 breast = tested on: MDA-MB-231 breast
RXF 393 renal = tested on: RXF 393 renal
SF-268 CNS = tested on: SF-268 CNS
SF-295 CNS = tested on: SF-295 CNS
SF-539 CNS = tested on: SF-539 CNS
UACC-257 melanoma = tested on: UACC-257 melanoma
M14 melanoma = tested on: M14 melanoma
HCT-15 colon = tested on: HCT-15 colon
HT29 colon = tested on: HT29 colon
SNB-75 CNS = tested on: SNB-75 CNS
SNB-19 CNS = tested on: SNB-19 CNS
U251 CNS = tested on: U251 CNS
PC-3 prostate = tested on: PC-3 prostate
SK-MEL-5 melanoma = tested on: SK-MEL-5 melanoma
UACC-62 melanoma = tested on: UACC-62 melanoma
LOX IMVI melanoma = tested on: LOX IMVI melanoma
SK-MEL-28 melanoma = tested on: SK-MEL-28 melanoma

Question: With `O=C1CN(Cc2ccc(C(=O)NO)cc2)C(=O)[C@@H](Cc2ccccc2)N1` as the compound, how does the growth (DU-145 prostate) read?
Answer: 111%

Question: What about the growth (K-562 leukemia) of the same compound?
Answer: 98%

Question: What about the growth (MALME-3M melanoma) of the same compound?
Answer: 94%

Question: And the growth (MDA-MB-231 breast)?
Answer: 102%

Question: And the growth (RXF 393 renal)?
Answer: 112%

Question: What about the growth (SF-268 CNS) of the same compound?
Answer: 99.7%

Question: What about the growth (SF-295 CNS) of the same compound?
Answer: 99.3%

Question: And the growth (SF-539 CNS)?
Answer: 99.7%

Question: And the growth (UACC-257 melanoma)?
Answer: 93.2%

Question: And the growth (M14 melanoma)?
Answer: 107%

Question: And the growth (HCT-15 colon)?
Answer: 104%

Question: And the growth (HT29 colon)?
Answer: 113%

Question: And the growth (SNB-75 CNS)?
Answer: 85.9%

Question: And the growth (SNB-19 CNS)?
Answer: 98.5%

Question: What about the growth (U251 CNS) of the same compound?
Answer: 92.4%

Question: And the growth (PC-3 prostate)?
Answer: 97.9%

Question: What about the growth (SK-MEL-5 melanoma) of the same compound?
Answer: 107%

Question: And the growth (UACC-62 melanoma)?
Answer: 99.2%

Question: What about the growth (LOX IMVI melanoma) of the same compound?
Answer: 111%

Question: And the growth (SK-MEL-28 melanoma)?
Answer: 105%

Question: Which results are given for `Cn1cc(-c2noc(-c3cn(C)c4ncc(Br)cc34)n2)c2cc(Cl)ccc21`?
Answer: growth (DU-145 prostate): 87%; growth (K-562 leukemia): 66.3%; growth (MALME-3M melanoma): 35.4%; growth (MDA-MB-231 breast): 57.2%; growth (RXF 393 renal): 105%; growth (SF-268 CNS): 59.1%; growth (SF-295 CNS): 63%; growth (SF-539 CNS): 48.9%; growth (UACC-257 melanoma): 99.2%; growth (M14 melanoma): 82.4%; growth (HCT-15 colon): 87.6%; growth (HT29 colon): 67.3%; growth (SNB-75 CNS): 56.2%; growth (SNB-19 CNS): 63%; growth (U251 CNS): 97.5%; growth (PC-3 prostate): 80.3%; growth (SK-MEL-5 melanoma): 83.9%; growth (UACC-62 melanoma): 78.5%; growth (LOX IMVI melanoma): 65.4%; growth (SK-MEL-28 melanoma): 86.8%

Question: What does the source list for `CC1(C)CC[C@]2(C(N)=O)CC[C@]3(C)C(=CC[C@@H]4[C@@]5(C)C/C(=C/c6cccnc6)C(=O)C(C)(C)[C@@H]5CC[C@]43C)[C@@H]2C1`?
Answer: growth (DU-145 prostate): -18% [100 µM] (active); growth (K-562 leukemia): 4.29% [100 µM] (active); growth (MALME-3M melanoma): -75.9% [100 µM] (active); growth (MDA-MB-231 breast): -45.2% [100 µM] (active); growth (RXF 393 renal): -63% [100 µM] (active); growth (SF-268 CNS): -5.09% [100 µM] (active); growth (SF-295 CNS): -53.9% [100 µM] (active); growth (SF-539 CNS): -61.5% [100 µM] (active); growth (UACC-257 melanoma): -54.7% [100 µM] (active); growth (M14 melanoma): -11.2% [100 µM] (active); growth (HCT-15 colon): -65.6% [100 µM] (active); growth (HT29 colon): -35.6% [100 µM] (active); growth (SNB-75 CNS): -17.6% [100 µM] (active); growth (SNB-19 CNS): -90.1% [100 µM] (active); growth (U251 CNS): -83.2% [100 µM] (active); growth (PC-3 prostate): -19.6% [100 µM] (active); growth (SK-MEL-5 melanoma): -100% [100 µM] (active); growth (UACC-62 melanoma): -70.5% [100 µM] (active); growth (LOX IMVI melanoma): -74.1% [100 µM] (active); growth (SK-MEL-28 melanoma): -59.7% [100 µM] (active)

Question: Which results are given for `CCCn1ccnc1C(O)c1ccc(OCc2ccccc2)c(OC)c1` (stereo not given)?
Answer: growth (DU-145 prostate): 104%; growth (K-562 leukemia): 107%; growth (MALME-3M melanoma): 80.9%; growth (MDA-MB-231 breast): 93.7%; growth (RXF 393 renal): 112%; growth (SF-268 CNS): 93.4%; growth (SF-295 CNS): 76.4%; growth (SF-539 CNS): 92.8%; growth (UACC-257 melanoma): 93.6%; growth (M14 melanoma): 97.2%; growth (HCT-15 colon): 93.5%; growth (HT29 colon): 103%; growth (SNB-75 CNS): 71.2%; growth (SNB-19 CNS): 82.8%; growth (U251 CNS): 86.8%; growth (PC-3 prostate): 82.7%; growth (SK-MEL-5 melanoma): 93.5%; growth (UACC-62 melanoma): 87.3%; growth (LOX IMVI melanoma): 94.4%; growth (SK-MEL-28 melanoma): 103%

Question: Which growth (DU-145 prostate) does the source give for `N#C/C(C(=O)c1ccccc1)=C1/C(=O)Nc2ccc(Br)cc21` here?
Answer: 108%

Question: What about the growth (K-562 leukemia) of the same compound?
Answer: 91.3%

Question: And the growth (MALME-3M melanoma)?
Answer: 96.7%

Question: And the growth (MDA-MB-231 breast)?
Answer: 95.5%

Question: What about the growth (RXF 393 renal) of the same compound?
Answer: 111%

Question: And the growth (SF-268 CNS)?
Answer: 103%

Question: And the growth (SF-295 CNS)?
Answer: 100%

Question: What about the growth (SF-539 CNS) of the same compound?
Answer: 94.7%

Question: And the growth (UACC-257 melanoma)?
Answer: 97.9%

Question: And the growth (M14 melanoma)?
Answer: 107%

Question: And the growth (HCT-15 colon)?
Answer: 107%

Question: What about the growth (HT29 colon) of the same compound?
Answer: 113%

Question: And the growth (SNB-75 CNS)?
Answer: 70.5%

Question: What about the growth (SNB-19 CNS) of the same compound?
Answer: 98.6%

Question: What about the growth (U251 CNS) of the same compound?
Answer: 106%

Question: What about the growth (PC-3 prostate) of the same compound?
Answer: 96.4%

Question: And the growth (SK-MEL-5 melanoma)?
Answer: 95.5%

Question: And the growth (UACC-62 melanoma)?
Answer: 92.5%

Question: What about the growth (LOX IMVI melanoma) of the same compound?
Answer: 103%

Question: And the growth (SK-MEL-28 melanoma)?
Answer: 105%

Question: What does the source list for `Cc1cc(C)c(O)c(CNCCCCCCNCc2cc(C)cc(C)c2O)c1`?
Answer: growth (DU-145 prostate): 7.45% (active); growth (K-562 leukemia): -63% (active); growth (MALME-3M melanoma): -81.9% (active); growth (MDA-MB-231 breast): -44% (active); growth (RXF 393 renal): -2.77% (active); growth (SF-268 CNS): 23.9%; growth (SF-295 CNS): -83.6% (active); growth (SF-539 CNS): -85.3% (active); growth (UACC-257 melanoma): -80.6% (active); growth (M14 melanoma): -79.9% (active); growth (HCT-15 colon): -53.2% (active); growth (HT29 colon): -6.14% (active); growth (SNB-75 CNS): -23.7% (active); growth (SNB-19 CNS): -46.1% (active); growth (U251 CNS): -59.2% (active); growth (PC-3 prostate): 34.7%; growth (SK-MEL-5 melanoma): -91.8% (active); growth (UACC-62 melanoma): -68.9% (active); growth (LOX IMVI melanoma): -85% (active); growth (SK-MEL-28 melanoma): -82.6% (active)

Question: Which results are given for `CC1(C)CC[C@]2(C(=O)OC(=O)[C@]34CCC(C)(C)C[C@@H]3C3=CC[C@@H]5[C@@]6(C)CCC(=O)C(C)(C)[C@@H]6CC[C@@]5(C)[C@]3(C)CC4)CC[C@]3(C)C(=CC[C@@H]4[C@@]5(C)CCC(=O)C(C)(C)[C@@H]5CC[C@]43C)[C@H]2C1`?
Answer: growth (DU-145 prostate): 77.4% [100 µM]; growth (K-562 leukemia): 36.4% [100 µM]; growth (MALME-3M melanoma): 81.2% [100 µM]; growth (MDA-MB-231 breast): 45.7% [100 µM]; growth (RXF 393 renal): 62.6% [100 µM]; growth (SF-268 CNS): 63.4% [100 µM]; growth (SF-295 CNS): 76.5% [100 µM]; growth (SF-539 CNS): 61.6% [100 µM]; growth (UACC-257 melanoma): 69% [100 µM]; growth (M14 melanoma): 77.9% [100 µM]; growth (HCT-15 colon): 73.6% [100 µM]; growth (HT29 colon): 44.8% [100 µM]; growth (SNB-75 CNS): 15.8% [100 µM]; growth (SNB-19 CNS): 62.8% [100 µM]; growth (U251 CNS): 64.6% [100 µM]; growth (PC-3 prostate): 36.6% [100 µM]; growth (SK-MEL-5 melanoma): 25% [100 µM]; growth (UACC-62 melanoma): 49.9% [100 µM]; growth (LOX IMVI melanoma): 64.6% [100 µM]; growth (SK-MEL-28 melanoma): 81.7% [100 µM]
